# Results published in PubChem BioAssay AID1273 (Columbia University Molecular Screening Center, 2008).
# In all, about 130,000 compounds went through this assay and about 1,200 (0.92%) were called active.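 How the source made its calls: active means inhibition above the mean plus 3 SD, with well images judged a real hit on visual review (cut at about 60% in these data, passing the limit was not always enough); inconclusive means inhibition over the cutoff but images rejected on review; inactive means inhibition not above the cutoff.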 Shown is part of a subset that was picked to be rich in actives.
# Test: inhibitors of insulin promoter-driven GFP, primary screen, imaging, TRM-6 cells (human fetal islet line), eGFP reporter, cell count (AID 1273;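 on normalized cell count: cells exposed to compound for 48 h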)
# Settings: at 2 µM; inhibition: stronger effect = higher value; normalized cell count: measured here: cell count, toxicity
SMILES,inhibition,normalized cell count
CN(C)P(=S)(Nc1ccccc1)C(Cl)(Cl)Cl (stereo not given),26.7% (inactive),29.6%
CC(=O)c1ccc(OC(NC(=O)Cc2ccccc2)C(Cl)(Cl)Cl)cc1 (stereo not given),-6.45% (inactive),137%
Cc1ccc(-c2nn(CCC#N)cc2C(=O)O)cc1C,-30% (inactive),85.1%
COP(=O)(OC)C(NC(=O)c1ccc(C)cc1)C(Cl)(Cl)Cl (stereo not given),78.6% (active),102%
Cc1ccsc1C(=O)C1CCCN(Cc2ccc(O)cc2)C1 (stereo not given),11.1% (inactive),139%
CC(c1ccccc1)(c1ccccc1)c1ccncc1,27.3% (inactive),109%
CCN(CC)C(=O)c1ccc(NC(=O)c2cc(-n3cnnc3)ccc2Cl)cc1,86.7% (active),44.7%
CCOP(=O)(OCC)C(NC(=O)c1ccc(C)cc1)C(Cl)(Cl)Cl (stereo not given),-37.5% (inactive),107%
O=C(OCCN1CCOCC1)C1(c2ccccc2)CCCC1,-36.4% (inactive),95.2%
C=CCN(CC=C)C(=O)Nc1ccc(OCC)cc1,36.8% (inactive),88.5%
